Out of some 5,500 compounds screened, about 2,000 (36%) were called active. Not shown: some 18% with an inconclusive outcome. Rule as the data show it: active = normalized growth mostly below about 0.91 (no sharp cut-off); inconclusive = no clear call, values can overlap the other calls; inactive = mostly above about 0.92. The list shows a part of the results.
Test: chemical genetic growth profiling, strain panel (AID 1159580);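 also: tested at 20 µM; growth read once vehicle control cultures reached saturation at 30 °C; 1 = growth at the plate median or of vehicle wells; lower values mean less growth of the strain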
Conditions: S. cerevisiae deletion strains, growth OD
[1] = locus YHR030C, strain SLT2, stronger effect = lower value
[2] = locus YJL095W, strain BCK1, stronger effect = lower value

Measured: normalized growth

COc1cccc(-c2cc(=O)c3ccc(OC)cc3o2)c1
active: locus YBR009C, strain hhf1, stronger effect = lower value 0.891 | locus YBR023C, strain chs3, stronger effect = lower value 0.897 | locus YDR392W, strain spt3, stronger effect = lower value 0.623 | locus YER110C, stronger effect = lower value 1.16 [resistant] | locus YER155C, strain BEM2 (second series), stronger effect = lower value 0.699 | locus YGL240W, strain doc1, stronger effect = lower value 0.837 | locus YGL253W, strain hxk2, stronger effect = lower value 0.903 | locus YGR229C, strain SMI1, stronger effect = lower value 0.722 | [1] 0.82 | locus YHR079C, strain IRE1 (second series), stronger effect = lower value 1.08 [resistant] | locus YHR094C, strain hxt1, stronger effect = lower value 1.15 [resistant] | locus YHR142W, strain chs7, stronger effect = lower value 0.793 | locus YIR030C, strain dcg1, stronger effect = lower value 1.14 [resistant] | locus YJL095W, strain BCK1 (second series), stronger effect = lower value 0.916 | [2] 0.656 | locus YKL009W, strain mrt4, stronger effect = lower value 0.828 | locus YKL068W, stronger effect = lower value 0.931 | locus YKL085W, strain MDH1 (second series), stronger effect = lower value 0.845 | locus YKL085W, strain MDH1, stronger effect = lower value 0.845 | locus YKR026C, strain gcn3, stronger effect = lower value 0.91 | locus YLR320W, strain mms22, stronger effect = lower value 0.824 | locus YML124C, strain tub3, stronger effect = lower value 1.13 [resistant] | locus YMR078C, strain ctf18, stronger effect = lower value 1.1 [resistant] | locus YMR205C, strain PFK2, stronger effect = lower value 0.871 | locus YNL071W, strain lat1, stronger effect = lower value 0.813 | locus YNL307C, strain MCK1, stronger effect = lower value 0.842 | locus YNR052C, strain pop2, stronger effect = lower value 1.14 [resistant] | locus YOL147C, strain pex11, stronger effect = lower value 1.08 [resistant] | locus YOR136W, strain idh2, stronger effect = lower value 1.18 [resistant] | locus YOR144C, strain elg1, stronger effect = lower value 1.18 [resistant] | locus YOR270C, strain vph1, stronger effect = lower value 0.71 | locus YOR290C, strain snf2, stronger effect = lower value 0.84 | locus YOR316C, strain cot1, stronger effect = lower value 1.1 [resistant] | locus YPL106C, strain sse1, stronger effect = lower value 0.84
inactive: locus YAL013W, strain DEP1, stronger effect = lower value 0.93 | locus YAL021C, strain ccr4, stronger effect = lower value 0.964 | locus YAL026C, strain drs2, stronger effect = lower value 0.936 | locus YAL030W, strain snc1, stronger effect = lower value 0.943 | locus YBL061C, strain skt5, stronger effect = lower value 0.929 | locus YBR021W, strain FUR4, stronger effect = lower value 0.942 | locus YBR171W, strain sec66, stronger effect = lower value 0.916 | locus YBR229C, strain ROT2, stronger effect = lower value 0.959 | locus YBR231C, strain swc5, stronger effect = lower value 0.922 | locus YBR279W, strain paf1, stronger effect = lower value 0.944 | locus YCL011C, strain gbp2, stronger effect = lower value 0.938 | locus YCL016C, strain dcc1, stronger effect = lower value 0.96 | locus YCL061C, strain MRC1, stronger effect = lower value 0.944 | locus YCL069W, strain vba3, stronger effect = lower value 0.947 | locus YCR088W, strain abp1, stronger effect = lower value 0.938 | locus YDL005C, strain med2, stronger effect = lower value 0.973 | locus YDL035C, strain GPR1, stronger effect = lower value 0.922 | locus YDL040C, strain nat1, stronger effect = lower value 0.948 | locus YDL074C, strain BRE1, stronger effect = lower value 0.837 | locus YDL101C, strain DUN1, stronger effect = lower value 0.954 | locus YDL134C, strain PPH21, stronger effect = lower value 0.978 | locus YDL185W, strain tfp1, stronger effect = lower value 0.978 | locus YDL192W, strain arf1, stronger effect = lower value 1.04 | locus YDR001C, strain nth1, stronger effect = lower value 0.935 | locus YDR069C, strain doa4, stronger effect = lower value 0.96 | locus YDR101C, strain arx1, stronger effect = lower value 1.04 | locus YDR137W, strain rgp1, stronger effect = lower value 0.929 | locus YDR150W, strain NUM1, stronger effect = lower value 0.951 | locus YDR159W, strain sac3, stronger effect = lower value 0.921 | locus YDR162C, strain NBP2, stronger effect = lower value 0.926 | locus YDR195W, strain ref2 1.05 | locus YDR297W, strain sur2, stronger effect = lower value 0.955 | locus YDR318W, strain mcm21, stronger effect = lower value 0.972 | locus YDR334W, strain swr1, stronger effect = lower value 0.943 | locus YDR335W, strain msn5, stronger effect = lower value 0.965 | locus YDR388W, stronger effect = lower value 1.04 | locus YDR502C, strain sam2, stronger effect = lower value 1.04 | locus YEL003W, strain gim4, stronger effect = lower value 0.962 | locus YEL037C, strain rad23, stronger effect = lower value 0.952 | locus YEL061C, strain CIN8 (second series), stronger effect = lower value 0.958 | locus YEL061C, strain CIN8, stronger effect = lower value 0.964 | locus YER015W, strain faa2, stronger effect = lower value 0.953 | locus YER016W, strain bim1, stronger effect = lower value 0.952 | locus YER111C, strain swi4, stronger effect = lower value 0.957 | locus YER155C, strain BEM2, stronger effect = lower value 1.06 | locus YER167W, strain BCK2, stronger effect = lower value 0.907 | locus YFR010W, strain ubp6, stronger effect = lower value 0.961 | locus YGL078C, strain dbp3, stronger effect = lower value 1.05 | locus YGL086W, strain mad1, stronger effect = lower value 0.934 | locus YGL167C, strain pmr1, stronger effect = lower value 0.938 | locus YGL173C, strain kem1, stronger effect = lower value 0.966 | locus YGL227W, strain vid30, stronger effect = lower value 0.946 | locus YGL248W, strain PDE1, stronger effect = lower value 0.946 | locus YGR078C, strain PAC10, stronger effect = lower value 0.945 | locus YGR135W, strain pre9, stronger effect = lower value 1.08 | locus YGR252W, strain gcn5, stronger effect = lower value 0.884 | locus YHR013C, strain ard1, stronger effect = lower value 0.852 | locus YHR027C, strain rpn1, stronger effect = lower value 0.968 | locus YHR129C, strain ARP1, stronger effect = lower value 1.03 | locus YHR200W, strain rpn10, stronger effect = lower value 1.04 | locus YIL066C, strain RNR3, stronger effect = lower value 0.961 | locus YIL073C, strain SPO22, stronger effect = lower value 0.834 | locus YIL125W, strain kgd1, stronger effect = lower value 0.964 | locus YJL092W, strain hpr5, stronger effect = lower value 0.954 | locus YJL115W, strain asf1, stronger effect = lower value 0.954 | locus YJL129C, strain trk1, stronger effect = lower value 0.95 | locus YJL134W, strain LCB3, stronger effect = lower value 0.965 | locus YJL154C, strain vps35, stronger effect = lower value 0.959 | locus YJL164C, strain tpk1, stronger effect = lower value 0.928 | locus YJL166W, strain qcr8, stronger effect = lower value 0.905 | locus YJL168C, strain set2, stronger effect = lower value 1.04 | locus YJL187C, strain SWE1 (second series), stronger effect = lower value 0.942 | locus YJL187C, strain SWE1, stronger effect = lower value 0.949 | locus YJR043C, strain POL32, stronger effect = lower value 0.866 | locus YJR075W, strain HOC1, stronger effect = lower value 0.994 | locus YKL160W, strain elf1, stronger effect = lower value 0.933 | locus YKL190W, strain CNB1, stronger effect = lower value 0.952 | locus YKR001C, strain vps1, stronger effect = lower value 1.06 | locus YKR091W, strain srl3, stronger effect = lower value 0.958 | locus YLL001W, strain dnm1, stronger effect = lower value 0.922 | locus YLL026W, stronger effect = lower value 0.94 | locus YLL041C, strain sdh2, stronger effect = lower value 0.951 | locus YLR027C, strain aat2, stronger effect = lower value 0.934 | locus YLR039C, strain RIC1, stronger effect = lower value 0.983 | locus YLR058C, strain SHM2, stronger effect = lower value 0.999 | locus YLR102C, strain apc9, stronger effect = lower value 1.03 | locus YLR221C, strain rsa3, stronger effect = lower value 0.91 | locus YLR258W, strain gsy2, stronger effect = lower value 0.93 | locus YLR262C, strain YPT6 (second series), stronger effect = lower value 0.916 | locus YLR262C, strain YPT6, stronger effect = lower value 0.989 | locus YLR268W, strain sec22, stronger effect = lower value 0.994 | locus YLR330W, strain CHS5, stronger effect = lower value 1.02 | locus YLR342W, strain FKS1 (second series), stronger effect = lower value 0.839 | locus YLR342W, strain FKS1, stronger effect = lower value 0.951 | locus YLR357W, strain rsc2, stronger effect = lower value 0.856 | locus YLR370C, strain arc18, stronger effect = lower value 0.948 | locus YLR371W, strain rom2, stronger effect = lower value 0.965 | locus YLR384C, strain iki3, stronger effect = lower value 0.962 | locus YLR418C, strain cdc73, stronger effect = lower value 0.948 | locus YML016C, strain PPZ1, stronger effect = lower value 0.998 | locus YML032C, strain rad52, stronger effect = lower value 0.954 | locus YML120C, strain ndi1, stronger effect = lower value 0.92 | locus YMR058W, strain fet3, stronger effect = lower value 0.938 | locus YMR125W, strain sto1, stronger effect = lower value 0.941 | locus YMR129W, stronger effect = lower value 0.971 | locus YMR223W, strain ubp8, stronger effect = lower value 1 | locus YMR231W, strain pep5, stronger effect = lower value 0.97 | locus YMR263W, strain SAP30, stronger effect = lower value 0.896 | locus YMR307W, strain GAS1, stronger effect = lower value 0.734 | locus YNL067W, strain RPL9B, stronger effect = lower value 0.944 | locus YNL128W, strain TEP1, stronger effect = lower value 1.02 | locus YNL153C, strain GIM3, stronger effect = lower value 0.997 | locus YNL209W, strain ssb2, stronger effect = lower value 0.977 | locus YNL233W, strain BNI4, stronger effect = lower value 0.942 | locus YNL248C, strain rpa49, stronger effect = lower value 0.927 | locus YNL250W, strain rad50, stronger effect = lower value 0.969 | locus YNL271C, strain bni1, stronger effect = lower value 0.938 | locus YNL298W, strain CLA4, stronger effect = lower value 0.924 | locus YNL322C, strain KRE1 (second series), stronger effect = lower value 0.959 | locus YNL322C, strain KRE1, stronger effect = lower value 0.958 | locus YNR049C, strain mso1, stronger effect = lower value 0.953 | locus YOL006C, strain TOP1, stronger effect = lower value 0.659 | locus YOL012C, strain htz1 0.755 | locus YOR001W, strain rrp6, stronger effect = lower value 0.94 | locus YOR061W, strain CKA2, stronger effect = lower value 0.951 | locus YOR069W, strain VPS5, stronger effect = lower value 0.958 | locus YOR070C, strain gyp1, stronger effect = lower value 0.942 | locus YOR080W, strain dia2, stronger effect = lower value 0.947 | locus YOR083W, strain WHI5, stronger effect = lower value 0.91 | locus YOR106W, strain vam3, stronger effect = lower value 0.922 | locus YOR184W, strain ser1, stronger effect = lower value 0.959 | locus YOR265W, strain rbl2, stronger effect = lower value 0.942 | locus YPL051W, strain arl3, stronger effect = lower value 0.932 | locus YPL055C, strain LGE1, stronger effect = lower value 0.873 | locus YPL078C, strain atp4, stronger effect = lower value 0.91 | locus YPL240C, strain hsp82, stronger effect = lower value 0.952 | locus YPL241C, strain CIN2, stronger effect = lower value 0.966 | locus YPR119W, strain clb2, stronger effect = lower value 1.03 | locus YPR141C, strain kar3, stronger effect = lower value 1 | locus YPR163C, strain tif3, stronger effect = lower value 1.03 | locus YPR167C, strain met16, stronger effect = lower value 1.04 | strain wtn01, stronger effect = lower value 1.05

COc1ccc2oc(-c3ccccc3OC)cc(=O)c2c1
inactive: [1] 0.875 | locus YHR079C, strain IRE1, stronger effect = lower value 0.911 | [2] 0.889 | locus YJR066W, strain TOR1, stronger effect = lower value 0.851 | locus YLR113W, strain HOG1, stronger effect = lower value 0.966 | locus YNL183C, strain NPR1, stronger effect = lower value 0.883 | locus YOR231W, strain MKK1, stronger effect = lower value 0.91 | locus YPL256C, strain CLN2, stronger effect = lower value 0.936
